Source: PubChem BioAssay (University of Kansas High Throughput Screening Laboratory)
Rows were chosen to be rich in hits. Some 3.5% of all compounds tested hit in one or more screens of this group.
mHTT-CaM PPI inh = inhibitors of human mutant huntingtin-calmodulin interaction. P42858. AlphaScreen His-mHTT/GST-CaM binding, luminescence. inhibition, % at 15 µM. 190,000 tested, 3.6% active;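 further: 0% = both proteins with DMSO and 100% = one protein alone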
Pf apPOL inh = Pf-apPOL DNA polymerase inhibition | Recombinant Pf-apPOL, molecular beacon fluorescence, 1.5 h | inhibition, % at 10 µM | 210,000 tested, 0.25% active
Starred values were filed as active, the others as inactive; . = not tested or not shown; ! = not confirmed by another sample. No stated cut-off is given here; in the data, active means inhibition above about 50%; inactive means the rest.

SMILES | mHTT-CaM PPI inh | Pf apPOL inh
CCCC(=O)NC(c1ccc(Cl)cc1Cl)c1cc([N+](=O)[O-])c2cccnc2c1O (stereo unspecified) | 99.0* | -2.9
O=C1CCC(=O)N1c1ccc(NC2CCCc3ccccc32)c([N+](=O)[O-])c1 (stereo unspecified) | 66.0* | -14.3
CN(C)c1ccc(C2C3=C(CCCC3=O)Nc3nc(SCc4ccccc4F)[nH]c(=O)c32)cc1 (stereo unspecified) | 52.0* | -5.4
CCN1C(=O)Cc2ccccc2C1C(=O)N1CCN(c2cccc(Cl)c2)CC1 (stereo unspecified) | 5.1 | 2.8
CCNC(=O)C1CCCc2c1[nH]c1ccc(Cl)cc21 (stereo unspecified) | 99.9*! | -3.9
CCOC(=O)c1ccc(N=Cc2cc(I)cc(I)c2O)cc1 | . | -25.8
COc1cccc(-c2nnc3n2N=C(c2ccc(O)c(O)c2)CS3)c1 | 52.0* | -2.8
O=C(O)c1ccccc1Nc1ccnc(N2CCOCC2)n1 | 0.0 | -1.5
Ic1ccc2c(c1)C1C=CCC1C(c1ccncc1)N2 (stereo unspecified) | 95.0* | 5.8
CC(C)C(=O)N1CCCC(C)(C(=O)NCc2ccccc2)C1 (stereo unspecified) | -11.6 | 3.9
COc1ccc(Cl)cc1NC(=O)c1oc2ccc(S(=O)(=O)N3CCCCC3)cc2c1C | -8.0 | -5.3
C[C@H]1C(c2cccc(Cl)c2)=NN(c2ccccc2)[C@@H]1CO | -84.0 | -3.1
Cc1cc(Cl)ccc1OCC(O)CN1CCN(C)CC1 (stereo unspecified) | 5.7 | 43.7
Cc1sc2ccn(C)c(=O)c2c1C(=O)N1CCCCCC1 | 6.8 | -0.9
CC(=O)Nc1cc(C(=O)N2CCN(c3cc(C)ccc3C)CC2)c2ccc(C)nc2c1 | 100.0* | -15.8
O=C(O)COCCN1CCN(C(c2ccccc2)c2ccc(Cl)cc2)CC1 (stereo unspecified) | . | 10.9
CCOc1cc(/C=C2\C(=O)ON=C2C)cc(Cl)c1OCc1cccc(F)c1 | 87.0* | -2.1
CCC(=O)N1CCCC(c2ccnc(-c3ccc(F)cc3)n2)C1 (stereo unspecified) | 75.8* | -18.1
O=[N+]([O-])c1ccc(O)c(C2=NNC(c3ccncc3)C2)c1 (stereo unspecified) | 30.0 | -2.0
O=C1NC(=Nc2ccccc2)S/C1=C\c1ccc(-c2ccccc2[N+](=O)[O-])o1 | 44.0 | -12.3
COc1ccc(N=C/C=C/c2ccccc2Cl)cc1Cl | 55.0* | -4.3
CC(C)CC(=O)N1CCC(c2cc3n(n2)CCCNC3=O)CC1 | -0.8 | -7.3
O=C(Nc1ccc(F)cc1)c1cnc(-c2ccccc2)nc1-c1ccncc1 | -8.0 | 1.6
COc1ccccc1NC(=O)CN1C(=O)C2C3c4ccccc4C(c4ccccc43)C2C1=O (stereo unspecified) | -4.0 | -4.1
c1cc(CNc2ccc3c(c2)CCC3)ccn1 | 35.3 | -3.4
SMILES | mHTT-CaM PPI inh | Pf apPOL inh
CSc1ccc(CN2CCCC2c2cc(C)on2)cc1 (stereo unspecified) | 16.8 | 0.1
C#CCN1C(=O)S/C(=C\c2cn(CC(=O)N3CCOCC3)c3ccccc23)C1=O | 75.0* | -2.7
CC(C)c1cc(C2CCCN2C(=O)Nc2ccc(Br)cc2)on1 (stereo unspecified) | -3.2 | 2.3
O=C1NN(c2ccccc2)C(=O)/C1=C/c1cccc(OCCOc2ccccc2)c1 | 6.0 | 2.0
O=C(CSCc1ccc(Cl)cc1)Nc1cc([N+](=O)[O-])ccc1O | 7.2 | -8.6
COc1ccccc1CNc1ccc2c(c1)CCC2 | 79.0* | 5.0
CCC1=NN(C(=O)c2ccc([N+](=O)[O-])cc2)C(O)(c2ccccc2)C1 (stereo unspecified) | 48.0 | -3.4
N#CSC(C#N)Cc1ccc([N+](=O)[O-])cc1 (stereo unspecified) | 59.9* | -0.6
O=C(CN1C(=O)/C(=C/c2ccc(C(F)(F)F)cc2)Sc2ccccc21)NCCN1CCCC1 | 84.0* | 2.6
CN(C)c1ccc(-c2nc(-c3ccc(=O)n(C)c3)no2)cc1 | 9.4 | 5.1
O=C1c2ccccc2C(=O)N1Cn1cc(-c2cccc(C(F)(F)F)c2)nn1 | -2.6 | 2.2
Cc1ccc(OCC(O)Cn2cnc3ccccc32)cc1 (stereo unspecified) | 6.0 | 8.8
NC(=O)c1c(N)sc2c1CCCCC2 | 64.3* | -9.8
CC(NC(=O)c1cn2ccccc2n1)c1cccnc1 (stereo unspecified) | -2.7 | 0.5
N#CC1=C(N)N(c2ccc(Cl)cc2)C2=C(C(=O)CCC2)C1c1cccs1 (stereo unspecified) | 14.0 | -1.0
Cc1ccc(S(=O)(=O)N2CCC(c3noc(-c4ccccc4)n3)CC2)cc1 | -2.3 | -1.5
COc1ccccc1C1C(C#N)=C(C(C#N)C#N)NC(O)(C2CC2)C1[n+]1ccc(C)cc1 (stereo unspecified) | 1.0 | -14.2
O=C(Nc1ccc2oc(-c3cccnc3)nc2c1)c1ccc(-c2ccc(F)cc2)o1 | 8.0 | 3.1
OC(COCCC12CC3CC(CC(C3)C1)C2)CN1CCN(Cc2ccccc2)CC1 (stereo unspecified) | 56.6* | -1.4
Cn1nc(-c2ccccc2)cc1C(=O)NCCOc1ccc2nnc(-c3ccccc3)n2n1 | 7.5 | -2.6
COc1cc(OC)cc(-c2nnc(NC(=O)c3ccc(S(=O)(=O)N(C)C)cc3)o2)c1 | 6.0 | -2.2
COc1cccc(CC(=O)N2CCc3c(c(C(=O)NCc4cccc(C)c4)nn3C)C2)c1 | 54.4* | -3.9
Cc1ccc(NC(=O)c2cccc(S(=O)(=O)Nc3cccc(C(=O)O)c3)c2)cc1 | -2.7 | -7.3
O=C(CN1CCN(C2c3ccccc3-c3ccccc32)CC1)Nc1ccc(F)cc1 | 46.0 | 3.3
COc1ccccc1C1C2=C(CC(C)(C)CC2=O)Nc2nc(-c3cccc(Cl)c3)nn21 (stereo unspecified) | 70.4* | -3.3
SMILES | mHTT-CaM PPI inh | Pf apPOL inh
O=C(CSc1nnc(-c2ccco2)c(-c2ccco2)n1)Nc1ccc2c(c1)OCO2 | 75.0* | -2.7
CCOc1ccc(-c2cc(C(=O)NCC3CCCN3CC)c3ccccc3n2)cc1 (stereo unspecified) | -14.0 | -8.4
COc1cc2c(cc1OC)C(C(=O)N1CCCC1)C(c1ccccc1F)N(C)C2=O (stereo unspecified) | -6.0 | -1.5
CCN(CC)C(=O)CC[C@H]1CC[C@]2(CCCN(Cc3cccs3)C2)O1 | -3.6 | -4.6
COCc1cc(C)nc(NCCO)c1C#N | -9.4 | -1.6
COc1ccccc1OCCCCOc1ccccc1[N+](=O)[O-] | -31.5 | -3.2
N#Cc1c(N)sc2c1CCCC2 | 4.3 | -2.0
COc1cccc(C2C3=C(Nc4c2c(=O)n(C)c(=O)n4C)c2ccccc2C3=O)c1 (stereo unspecified) | 5.0 | 1.4
CCOc1cc(/C=C2\C(=O)ON=C2C)ccc1OCc1ccccc1 | 15.0 | 2.3
Cc1cc(OCC(O)CN2CCN(Cc3ccc4c(c3)OCO4)CC2)ccc1Cl (stereo unspecified) | 90.2* | -7.5
CCCn1ccc2sc(C)c(C(=O)N3CCCC3)c2c1=O | 6.0 | 2.9
Cc1cc2c(c(C)c1Cl)[C@H](c1ccc3c(c1)OCO3)C[C@@H](c1ccccc1)O2 | 10.0 | -6.6
CN(c1cccc(F)c1)c1cc2c(c3c1ccn3C)C1CCC2O1 (stereo unspecified) | 93.4* | -5.2
CCCNc1cc(N2CCC(CCC(=O)NCCc3ccccn3)CC2)ncn1 | 5.7 | -7.7
COc1ccc([N+](=O)[O-])cc1NS(=O)(=O)c1c(C)cc(C)cc1C | 8.3 | 2.2
CCCCCCN1CCN(C2CN(Cc3ccc(C)cc3)S(=O)(=O)C2)CC1 (stereo unspecified) | 1.8 | -5.6
Cc1ccc(NC(=O)c2cccs2)cc1C | -4.5 | -12.9
CN1C(=O)c2cccc(NC(=O)CSc3ccc(Cl)cc3)c2C1=O | -5.8 | -7.2
